# Experimental data from PubChem BioAssay.
# Calls of active or inactive are those of the source.
# Assays:
# [1] = optical density shifts of acrAB sulA E. coli – strain DRC41, OD650, 48 h, E. coli filamentation inducer project, primary screen (AID 1152); conditions: higher = more signal, called active from +8 up or from −8 down;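 further: E. coli MC1000 strain DRC41 lacking acrAB efflux pump and sulA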
# [2] = probe aLefty1 binding on compound microarray – biochemical, small-molecule microarray, 635/667 nm fluorescence, primary screen (AID 1153); conditions: higher = more signal;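 further: score merges spot fluorescence with signal-to-noise ratio from the scanned slide images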
# [3] = plasmodial surface anion channel blockers, osmotic lysis – cell-based, P. falciparum Indochina, OD700, 1 h, primary screen (AID 1154); conditions: P. falciparum Indochina infected RBC osmotic lysis, higher = more signal, called active from +8 up or from −8 down
# [4] = plasmodial surface anion channel blockers, osmotic lysis – cell-based, P. falciparum Indochina, OD700, 2 h, primary screen (AID 1155);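 further: lysis reports solute entry through the parasite surface anion channel PSAC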; conditions: P. falciparum Indochina infected erythrocytes, higher = more signal, called active from +8 up or from −8 down
# [5] = changes in parasitized red cell lysis, either direction – P. falciparum Indochina, OD700, 3 h, PSAC antagonist project, primary screen (AID 1156); conditions: P. falciparum-infected erythrocytes, osmotic lysis, higher = more signal, called active from +8 up or from −8 down
# [6] = plasmodial surface anion channel blockers, osmotic lysis – cell-based, P. falciparum Indochina, OD700, 18 h, primary screen (AID 1157); conditions: P. falciparum Indochina infected erythrocytes, osmotic lysis OD700, 18 h; higher = more signal, called active from +8 up or from −8 down
# [7] = S6 kinase pathway phospho-S6 level changes – cell-based, A549, cytoblot, luminescence, serum-stimulated, primary screen (AID 1158); conditions: 5 h, higher = more signal;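 further: serum-stimulated A549 lung adenocarcinoma cells; signal is phosphorylated S6 detected by cytoblot immunostaining with HRP secondary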
# [8] = molecular target: NADPH oxidase 2 (Homo sapiens) (UniProt P04839); test: compounds shifting NOX2 Amplex Red fluorescence – cell-based, HEK293-NOX2, PMA-stimulated, NOX inhibitor project, primary screen (AID 1159); conditions: 45 min, higher = more signal, called active from +8 up or from −8 down; further: test concentration not given here
# [9] = molecular target: NADPH oxidase 4 (Homo sapiens) (UniProt Q9NPH5); test: compounds shifting NOX4 Amplex Red fluorescence – cell-based, HEK293-NOX4, tetracycline-induced, NOX inhibitor project, primary screen (AID 1160); conditions: HEK293-NOX4, Amplex Red H2O2 fluorescence, 45 min; higher = more signal, called active from +8 up or from −8 down
# [10] = molecular target: NADPH oxidase 5 (Homo sapiens) (UniProt Q96PH1); test: compounds shifting NOX5 Amplex Red fluorescence – cell-based, HEK293-NOX5, NOX inhibitor project, primary screen (AID 1161); conditions: HEK293-NOX5, ionomycin, 45 min, higher = more signal
# [11] = compound effects on lung adenocarcinoma cell viability – A549, calcein-AM fluorescence, 48 h, basal, profiling panel (AID 1162); conditions: higher = more signal; further: test concentration not given here
# [12] = compound effects on differentiated 3T3-L1 adipocyte viability – cell-based, 3T3-L1 adipocytes, calcein-AM fluorescence, 48 h, basal, profiling panel (AID 1163); conditions: 3T3-L1 adipocytes viability, higher = more signal; further: test concentration not given here
# [13] = compound effects on hepatocellular carcinoma cell viability – HepG2, calcein-AM fluorescence, 48 h, basal, profiling panel (AID 1164); conditions: higher = more signal; further: test concentration not given here
# [14] = compound effects on multiple myeloma cell viability – MM1S, calcein-AM fluorescence, 48 h, basal, profiling panel (AID 1165); conditions: higher = more signal; further: test concentration not given here
# [15] = calcein-AM signal in unstimulated myeloma cells – cell-based, calcein-AM fluorescence, 48 h, PK04 Diversity Set, profiling panel (AID 1166); conditions: RPMI8226 myeloma viability, higher = more signal;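 further: cells grown under basal conditions without added stimulus; test concentration not given here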
# [16] = JC-1 mitochondrial signal, unstimulated HepG2 cells – cell-based, JC-1 fluorescence, 24 h, 100 nL compound, profiling panel (AID 1167); conditions: HepG2 mitochondrial potential, higher = more signal; further: test concentration not given here
# [17] = JC-1 mitochondrial signal, unstimulated adipocytes – cell-based, JC-1 fluorescence, 3T3-L1 adipocytes, 24 h, 100 nL compound, profiling panel (AID 1168); conditions: JC-1 mitochondrial fluorescence, higher = more signal, called active from +8 up or from −8 down; further: test concentration not given here
# [18] = JC-1 mitochondrial signal, unstimulated myeloma cells – cell-based, JC-1 fluorescence, RPMI8226, 24 h, 100 nL compound, profiling panel (AID 1169); conditions: JC-1 mitochondrial potential fluorescence, higher = more signal; further: test concentration not given here
# [19] = JC-1 mitochondrial signal, unstimulated MM1S myeloma – cell-based, JC-1 fluorescence, 24 h, 100 nL compound, profiling panel (AID 1170); conditions: MM1S mitochondrial potential, higher = more signal; further: test concentration not given here
# [20] = resazurin metabolic signal in A549 cells – cell-based, resazurin fluorescence, 24 h, PK04 Diversity Set, profiling panel (AID 1171); conditions: A549 viability, higher = more signal, called active from +8 up or from −8 down; further: test concentration not given here
# NADPH oxidase 2 (Homo sapiens), sequence (P04839 whole entry, looked up): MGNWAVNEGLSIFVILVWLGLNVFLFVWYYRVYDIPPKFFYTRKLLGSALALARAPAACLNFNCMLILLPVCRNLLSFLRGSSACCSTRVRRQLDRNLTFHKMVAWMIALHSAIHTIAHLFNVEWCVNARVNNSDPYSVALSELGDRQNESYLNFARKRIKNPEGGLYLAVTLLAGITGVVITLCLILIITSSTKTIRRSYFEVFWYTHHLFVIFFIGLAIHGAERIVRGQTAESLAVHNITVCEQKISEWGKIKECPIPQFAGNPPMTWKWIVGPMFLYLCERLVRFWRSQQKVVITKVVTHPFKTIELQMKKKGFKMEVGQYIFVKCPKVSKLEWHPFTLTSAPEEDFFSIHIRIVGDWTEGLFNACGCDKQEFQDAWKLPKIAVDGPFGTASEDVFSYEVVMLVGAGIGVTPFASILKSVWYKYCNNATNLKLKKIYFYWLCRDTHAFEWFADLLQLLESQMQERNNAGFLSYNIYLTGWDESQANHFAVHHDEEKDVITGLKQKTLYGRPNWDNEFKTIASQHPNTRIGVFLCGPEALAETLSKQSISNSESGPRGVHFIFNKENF
# NADPH oxidase 4 (Homo sapiens), sequence (Q9NPH5 whole entry, looked up): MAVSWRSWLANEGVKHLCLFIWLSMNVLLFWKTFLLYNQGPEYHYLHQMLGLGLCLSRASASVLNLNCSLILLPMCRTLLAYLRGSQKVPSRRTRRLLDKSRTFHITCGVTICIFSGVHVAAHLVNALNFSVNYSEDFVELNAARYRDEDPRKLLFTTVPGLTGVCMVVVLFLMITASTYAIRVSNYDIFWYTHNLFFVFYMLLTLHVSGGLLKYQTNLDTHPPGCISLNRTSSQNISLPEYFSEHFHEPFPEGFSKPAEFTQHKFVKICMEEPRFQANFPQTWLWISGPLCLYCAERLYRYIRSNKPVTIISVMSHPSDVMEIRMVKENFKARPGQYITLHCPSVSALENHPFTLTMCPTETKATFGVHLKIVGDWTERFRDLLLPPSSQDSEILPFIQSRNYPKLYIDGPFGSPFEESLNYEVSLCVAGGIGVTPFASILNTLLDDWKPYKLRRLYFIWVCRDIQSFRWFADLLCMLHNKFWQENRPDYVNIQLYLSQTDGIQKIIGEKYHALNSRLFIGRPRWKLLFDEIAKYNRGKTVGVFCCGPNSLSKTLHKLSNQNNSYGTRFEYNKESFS
# NADPH oxidase 5 (Homo sapiens), sequence (Q96PH1 whole entry, looked up): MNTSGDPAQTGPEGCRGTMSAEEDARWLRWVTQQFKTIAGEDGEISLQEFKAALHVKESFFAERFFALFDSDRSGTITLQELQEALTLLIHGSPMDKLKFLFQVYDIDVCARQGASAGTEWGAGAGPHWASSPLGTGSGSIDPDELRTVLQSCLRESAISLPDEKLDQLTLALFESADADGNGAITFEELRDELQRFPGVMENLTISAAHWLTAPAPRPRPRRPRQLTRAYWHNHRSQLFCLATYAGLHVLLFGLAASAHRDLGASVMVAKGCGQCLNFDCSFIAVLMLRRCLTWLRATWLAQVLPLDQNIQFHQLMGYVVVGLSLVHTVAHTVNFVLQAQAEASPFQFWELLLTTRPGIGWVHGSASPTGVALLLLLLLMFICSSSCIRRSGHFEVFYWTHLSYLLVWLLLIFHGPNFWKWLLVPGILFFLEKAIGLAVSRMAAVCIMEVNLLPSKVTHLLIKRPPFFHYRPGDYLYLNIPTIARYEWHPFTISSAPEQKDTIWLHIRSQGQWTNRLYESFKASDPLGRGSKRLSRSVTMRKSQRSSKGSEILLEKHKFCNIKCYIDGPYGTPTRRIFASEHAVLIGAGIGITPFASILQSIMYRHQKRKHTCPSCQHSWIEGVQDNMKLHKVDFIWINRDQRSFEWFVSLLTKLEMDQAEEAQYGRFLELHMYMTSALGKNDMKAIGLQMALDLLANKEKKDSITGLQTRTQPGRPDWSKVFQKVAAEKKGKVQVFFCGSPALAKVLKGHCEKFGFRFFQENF
SMILES,z-score [1],composite z-score [2],z-score [3],z-score [4],z-score [5],z-score [6],z-score [7],z-score [8],z-score [9],z-score [10],z-score [11],z-score [12],z-score [13],z-score [14],z-score [15],z-score [16],z-score [17],z-score [18],z-score [19],z-score [20]
O=C1OCCC/C=C\[C@H]2OC34C=CCN(Cn5nnc6ccccc65)C(=O)[C@H]3N(CCCCCO)C(=O)[C@@H]4C12 (stereo not given in full),0.246 (inactive),0.278,2.6 (inactive),0.0767 (inactive),-0.212 (inactive),0.479 (inactive),-0.339,0.871 (inactive),-0.167 (inactive),1.15,-0.452,1.05,-1.02,-0.496,0.424,0.19,0.0884 (inactive),-0.212,0.37,0.0684 (inactive)
C=C[C@H](C)[C@@H](O)c1ccc(O)c2ccccc12,0.048 (inactive),0.169,1.01 (inactive),1.05 (inactive),0.0353 (inactive),1.02 (inactive),-0.157,-5.28 (inactive),-1.05 (inactive),1.33,-0.573,-0.69,-0.218,-2.57,-1.55,-1.98,-0.641 (inactive),-0.94,-1.29,-0.292 (inactive)
CC(C)CNC(=O)[C@@]1(c2ccc([N+](=O)[O-])cc2)CC(=O)N(CC23CC4CC(CC(C4)C2)C3)[C@@H]1c1ccc(CO)cc1I,-0.998 (inactive),-0.0114,17.2 (active),3.11 (inactive),2.73 (inactive),1.41 (inactive),-0.472,2 (inactive),-1.12 (inactive),1.75,-0.394,0.604,-3.4,-3.83,-4.32,1.47,-0.744 (inactive),-0.948,-0.674,-2.77 (inactive)
COCCOC(=O)N1C(=O)[C@@]2(c3cc(C#CC4=CCCCC4)ccc31)[C@H](C(=O)N1CCc3cc(OC)c(OC)cc3C1)[C@H]1C(=O)O[C@H](c3ccccc3)[C@H](c3ccccc3)N1[C@@H]2c1ccccc1OCCO,0.585 (inactive),-0.012,2.4 (inactive),0.876 (inactive),0.827 (inactive),0.703 (inactive),-0.113,1.72 (inactive),0.58 (inactive),1.99,0.145,0.299,0.274,-1.37,-1.06,0.0701,2.17 (inactive),-0.701,-0.72,0.267 (inactive)
Cc1cc(C)cc(N2C(=O)CS(=O)(=O)C2c2cccc([N+](=O)[O-])c2)c1 (stereo not given),0.469 (inactive),1.33,0.548 (inactive),-0.385 (inactive),0.809 (inactive),-1.48 (inactive),1.48,0.316 (inactive),0.227 (inactive),1.63,1.26,0.869,1.41,0.871,1.47,0.994,0.76 (inactive),-0.327,-0.744,-0.913 (inactive)
CC(C)NC(=O)[C@@H]1c2ccccc2C(=O)N(Cc2ccccc2Cl)[C@H]1c1ccc(CO)cc1,1.09 (inactive),0.509,2.67 (inactive),1.05 (inactive),0.796 (inactive),0.183 (inactive),-0.469,-0.444 (inactive),0.715 (inactive),0.376,1.97,0.84,1.23,0.0027,0.665,2.42,-0.466 (inactive),-0.195,-0.615,1.46 (inactive)
COc1ccc(CCNC(=O)[C@@]2(c3ccc([N+](=O)[O-])cc3)CC(=O)N(CC34CC5CC(CC(C5)C3)C4)[C@@H]2c2ccc(CO)cc2)cc1,0.0305 (inactive),0.155,4.6 (inactive),0.522 (inactive),3.14 (inactive),-0.24 (inactive),2,-0.956 (inactive),-4.54 (inactive),-3.97,-2.36,0.369,-1.88,-2.98,-4.23,1.23,-0.626 (inactive),-0.857,-0.452,-2.29 (inactive)
CC(C)C[C@@H]1NC(=O)[C@@H]2C[C@H](C(=O)NCCCCCC[N+](C)(C)C)[C@H](c3ccc(O)cc3)N2C1=O,0.55 (inactive),0.127,3.47 (inactive),0.637 (inactive),-1.96 (inactive),0.227 (inactive),-0.274,0.994 (inactive),0.763 (inactive),0.75,-0.633,-0.77,0.145,0.305,0.996,-0.595,0.566 (inactive),-0.815,-0.39,0.0131 (inactive)
COC(=O)[C@@]1(Cc2ccc(F)cc2)[C@H]2c3cc(C(=O)N(C)C)n(CCc4ccccn4)c3C[C@H]2CN1C(=O)c1ccccc1,-0.815 (inactive),1.01,1.81 (inactive),-0.0235 (inactive),0.892 (inactive),-1.66 (inactive),0.402,0.831 (inactive),1.03 (inactive),0.234,-0.619,0.698,-1.39,0.0635,-0.722,-0.0662,-0.539 (inactive),-0.153,0.95,0.429 (inactive)
